# Measurements published in PubChem BioAssay (Tox21).
# Values without a mark were called inactive. Inconclusive results are not listed. Where a call stands in place of a potency, no number is given. Calls of active or inactive are those of the source. Unless noted, calls follow the shape of the dose curve; as a rule, active = well fitted curve in the direction sought with a large enough effect in the repeat runs; inconclusive = weak or mixed curves; inactive = flat fitted curve, though single readings scatter.
# Columns and labels:
# [1] = qHTS assay to test for compound auto fluorescence at 535 nm (green) in HEK293 cells (AID 720680)
# [2] = qHTS assay to test for compound auto fluorescence at 460 nm (blue) in HEK293 cell free culture (AID 720681)
# Method in brief: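 Blue fluorescence (Ex 405/Em 460 nm, triamterene-equivalent) was read immediately after pin transfer of compound or DMSO into medium (DMEM, 10% FBS) without cells.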
# [3] = qHTS assay to test for compound auto fluorescence at 590 nm (red) in HEK293 cell free culture (AID 720683)
# Method in brief: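 Red-channel autofluorescence of compounds in culture medium (DMEM, 10% FBS), no cells, measured at 540/590 nm. Rose Bengal sodium is the reference fluorophore for equivalence.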
# [4] = qHTS assay to test for compound auto fluorescence at 590 nm (red) in HepG2 cell free culture (AID 720684)
# Method in brief: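 Steps: dispense MEM/10% FBS medium, no cells; pin compound or DMSO vehicle; read red channel, Ex/Em 540/590 nm. Output given as Rose Bengal sodium equivalents.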
# [5] = qHTS assay to test for compound auto fluorescence at 460 nm (blue) in HepG2 cell free culture (AID 720685)
# Method in brief: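 Compound (23 nL) or DMSO pinned into cell-free MEM with 10% FBS; blue fluorescence read at 405/460 nm excitation/emission, expressed as auto-fluorescence equivalency to triamterene.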
# [6] = qHTS assay to test for compound auto fluorescence at 535 nm (green) in HepG2 cell free culture (AID 720686)
# [7] = qHTS assay to test for compound auto fluorescence at 460 nm (blue) in HepG2 cells (AID 720687)
# Method in brief: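 Blue-channel autofluorescence (Ex/Em 405/460 nm, triamterene-equivalent) was measured after 1 hr compound exposure at 37 C, 5% CO2. Cells were HepG2, plated overnight at 37 C in MEM plus 10% FBS.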
# [8] = biological target: Glucocorticoid receptor (Homo sapiens) (UniProt P04150); experiment: qHTS assay to identify small molecule agonists of the glucocorticoid receptor (GR) signaling pathway (AID 720691; active = well fitted activation curve with a large enough effect in the signal ratio in the repeat runs, not every such curve was filed as active; the % refers to the signal ratio)
# Glucocorticoid receptor (Homo sapiens), sequence (P04150 whole entry, looked up): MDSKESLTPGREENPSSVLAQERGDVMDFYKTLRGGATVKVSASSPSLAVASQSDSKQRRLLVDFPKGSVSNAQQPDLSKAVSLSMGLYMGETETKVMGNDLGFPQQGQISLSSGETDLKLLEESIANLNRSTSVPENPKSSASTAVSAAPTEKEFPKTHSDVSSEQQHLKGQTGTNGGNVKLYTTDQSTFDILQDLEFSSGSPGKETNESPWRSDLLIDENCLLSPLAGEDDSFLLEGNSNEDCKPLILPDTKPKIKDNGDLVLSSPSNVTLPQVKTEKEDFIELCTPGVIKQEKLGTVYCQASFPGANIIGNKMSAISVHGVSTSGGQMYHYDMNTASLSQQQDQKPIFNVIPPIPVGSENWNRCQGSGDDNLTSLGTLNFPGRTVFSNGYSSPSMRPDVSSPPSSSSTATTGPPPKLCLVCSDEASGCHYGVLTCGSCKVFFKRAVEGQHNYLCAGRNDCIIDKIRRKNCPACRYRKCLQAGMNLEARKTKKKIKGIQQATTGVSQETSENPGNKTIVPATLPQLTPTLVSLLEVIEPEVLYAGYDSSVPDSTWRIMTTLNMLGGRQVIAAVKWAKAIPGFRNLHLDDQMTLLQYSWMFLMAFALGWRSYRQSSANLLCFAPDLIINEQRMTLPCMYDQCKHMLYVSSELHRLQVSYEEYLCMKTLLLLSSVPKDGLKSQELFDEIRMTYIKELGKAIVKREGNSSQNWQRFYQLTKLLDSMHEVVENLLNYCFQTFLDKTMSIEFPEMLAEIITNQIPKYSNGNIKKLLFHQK
# Method in brief: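 Agonist mode in a HeLa line carrying a GRE-controlled beta-lactamase reporter. Compounds act for 18 h at 37 C before a 2 h room-temperature FRET substrate step and fluorescence reading.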
# [9] = biological target: Glucocorticoid receptor (Homo sapiens) (UniProt P04150); experiment: qHTS assay to identify small molecule antagonists of the glucocorticoid receptor (GR) signaling pathway (AID 720692; active = well fitted inhibition curve with a large enough effect in the signal ratio in the repeat runs, not every such curve was filed as active; the % refers to the signal ratio; also: potency is read from the fitted curve at half-maximal effect)
# Method in brief: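 Cells plated, rested 4 h at 37 C/5% CO2; compounds in DMSO pin-transferred; dexamethasone added to 5 nM final; 18 h at 37 C; B/G FRET substrate added, 2 h room temperature; fluorescence measured.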
# [10] = qHTS assay to test for compound auto fluorescence at 535 nm (green) in HEK293 cell free culture (AID 720682)
# Method in brief: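 Read-out: 485/535 nm fluorescence intensity, calibrated against fluorescein. Medium only (DMEM + 10% FBS, no cells); test compound or DMSO vehicle added by pintool before plate reading.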
Compound,outcome [1],Potency [2],outcome [3],outcome [4],Potency [5],outcome [6],Potency [7],Potency [8],Potency [9],outcome [10]
CC(=O)[O-].[Tl+],inactive,inactive,inactive,inactive,inactive,inactive,inactive,–,–,–
N#CNC#N,inactive,inactive,inactive,inactive,inactive,inactive,inactive,inactive,inactive,–
CC(=O)C(Cl)(Cl)Cl,inactive,inactive,inactive,inactive,inactive,–,inactive,inactive,–,inactive
CC(=O)Nc1ccc2c(c1)Cc1ccccc1-2,inactive,inactive,inactive,inactive,inactive,inactive,inactive,–,–,–
COP(=O)(OC)SCn1c(=O)oc2cc(Cl)cnc21,inactive,inactive,inactive,inactive,inactive,inactive,inactive,inactive,–,–
CC(C)[C@H](C(=O)OC(C#N)c1cccc(Oc2ccccc2)c1)c1ccc(OC(F)F)cc1 (stereo partly drawn),inactive,inactive,inactive,inactive,inactive,–,inactive,–,–,inactive
CC(C)(O)c1cnn2c(-c3ccc(F)c(-c4c(F)cccc4C#N)c3)cnc2n1,inactive,inactive,inactive,inactive,inactive,–,inactive,–,–,inactive
CCOC(=O)OC1=C(c2cc(C)ccc2C)C(=O)NC12CCC(OC)CC2 (stereo not drawn),inactive,inactive,inactive,inactive,inactive,inactive,inactive,inactive,–,–
CCOc1cc(C(C)(C)C)ccc1C1COC(c2c(F)cccc2F)=N1 (stereo not drawn),inactive,inactive,inactive,inactive,inactive,–,inactive,–,–,–
C[C@H]1O[C@@H](O[C@H]2[C@@H](O)C[C@H](O[C@H]3[C@@H](O)C[C@H](O[C@H]4CC[C@@]5(C)[C@H](CC[C@@H]6[C@@H]5CC[C@]5(C)[C@@H](C7=CC(=O)OC7)CC[C@]65O)C4)O[C@@H]3C)O[C@@H]2C)C[C@H](O)[C@@H]1O,inactive,inactive,inactive,inactive,inactive,–,inactive,inactive,425 nM (active),inactive
[Cd+2].[Cl-].[Cl-],inactive,inactive,inactive,inactive,inactive,–,inactive,–,–,inactive
CCCOCC(=Nc1ccc(Cl)cc1C(F)(F)F)n1ccnc1,inactive,inactive,inactive,inactive,inactive,inactive,inactive,–,–,–
O=[N+]([O-])c1cc([N+](=O)[O-])c2ccccc2c1,inactive,inactive,inactive,inactive,inactive,inactive,inactive,inactive,–,–
